# In PubChem BioAssay AID2732 (Emory University Molecular Libraries Screening Center, 2010):
# About 8,200 (3.7%) of roughly 220,000 compounds were called active. This excerpt belongs to a sample that is enriched for actives. Unmarked numbers belong to inactive results.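 Rule for the calls: active = compounds that reduced the stress-induced luciferase reporter signal by more than about 70% of percent inhibition (limit read from the data); inactive = the rest.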
# Assay: inhibitors of CHOP promoter induction, primary screen, cell-based, unfolded protein response, luciferase reporter (AID 2732);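 note: 0% = tunicamycin plus vehicle and 100% = wells without tunicamycin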
# Settings: CHO-K1 CHOP-promoter luciferase, tunicamycin-induced, 15-18 h; at 10 µM; stronger effect = higher value
row,SMILES,inhibition
1,O=C(CSc1nc2ccc([N+](=O)[O-])cc2[nH]1)c1ccc(Cl)cc1,78.4% (active)
2,Cc1ccc2nc(-c3cccc(Br)c3)cc(C(=O)Nn3cnnc3)c2c1,6.71%
3,Cc1ccc(C(c2nnnn2CS(=O)(=O)c2ccc(C)cc2)N2CCC(C(N)=O)CC2)cc1 (configuration not stated),33.9%
4,CCCCCC(=O)Nc1ccc(C(=O)N/N=C/c2ccc([N+](=O)[O-])cc2)cc1,73.8% (active)
5,O=C(NNS(=O)(=O)Cc1ccccc1)c1ccc([N+](=O)[O-])cc1,0.23%
6,CCn1c(SCC(=O)Nc2cccc(F)c2)nnc1-c1cc2cc(Br)ccc2o1,72.8% (active)
7,O=C(Nc1ccccc1Cl)/C(Cl)=C(\Cl)S(=O)c1ccccc1 (configuration not stated),108% (active)
8,O=S(=O)(c1ccc(F)cc1)N1CC=C(c2ccccc2)CC1,5.87%
9,Nc1ccc(Oc2ccc(Cl)cc2)cc1,33.6%
10,O=[N+]([O-])c1cc(Cl)cc(/C=N/NC(=S)Nc2cc(S(=O)(=O)N3CCOCC3)ccc2Cl)c1O,24.1%
11,COc1ccc(C(C)=O)cc1COc1ccc(Cl)c(C)c1,5.12%
12,CSCC[C@H](NC(=O)NC1CCCC1)C(=O)O,-0.23%
13,Cc1ccc(OCc2nnc(NC(=O)OCC(C)C)s2)cc1,91% (active)
14,CCCCCCNS(=O)(=O)c1ccccc1Br,16.4%
15,CCOc1cc(/C=C(/C#N)c2ccc(Cl)cc2)cc(Cl)c1OCC(=O)O,87.8% (active)
16,CCOC(=O)CC(=O)CSc1nc(-c2ccccc2)cc(-c2ccc(Cl)cc2)c1C#N,-3.89%
17,O=C(Cc1nc2ccccc2[nH]c1=O)c1ccc(Cl)cc1,-13.2%
18,Cc1ccccc1NC(=O)c1ccc(COc2ccc3c(C)cc(=O)oc3c2)cc1,73.8% (active)
19,CC1CC(C)(C)n2c(O)c(N=NC(N)=S)c3cccc1c32 (configuration not stated),21.3%
20,CN(C)S(=O)(=O)c1ccc(NC(=O)COC(=O)c2n[nH]c3ccccc23)cc1,22.3%
21,CCc1ccc2nc3sc(C(=O)Nc4nnc(CC)s4)c(N)c3cc2c1,76.2% (active)
22,Cc1ccc(NC(=O)C(=O)NCc2ccc(/C=N/NC(=O)c3c(C)nc4cc(C)ccn34)o2)cc1,78.9% (active)
23,O=C(Nc1cccnc1)c1cccc(S(=O)(=O)N2CCCC2)c1,1.13%
24,CC(=O)c1c(C)[nH]c(C(=O)COC(=O)c2cccc(S(=O)(=O)N(C)c3ccccc3)c2)c1C,86.8% (active)
25,Cc1ccc(NNC(=O)C2CCC2)cc1C,6.66%
26,CCCCNc1nc2c(c(=O)n(C)c(=O)n2C)n1Cc1cccc(OC)c1,17.1%

row,SMILES,inhibition
1,COc1cc(/C=N\Nc2nc(-c3cccs3)c(NC(C)=O)s2)ccc1O,-7.52%
2,Cc1ccc(-c2csc(-c3cc(C)on3)n2)cc1,-14.2%
3,Cc1cc(=O)oc2c(C(=O)c3ccccc3)c(OCC(N)=O)ccc12,6.93%
4,O=C(Nc1ccc2c(c1)CCC2)c1cccc(S(=O)(=O)Nc2ccccc2Cl)c1,33.4%
5,Cc1nnc(SC(C(=O)c2ccccc2)c2ccccc2)[nH]c1=O (configuration not stated),-8.07%
6,COc1ccc(COC(=O)c2n[nH]c3ccccc23)cc1F,97.2% (active)
7,O=C(Nc1nnc(COc2ccccc2)s1)Nc1ccccc1F,96.7% (active)
8,COc1ccc(/C=C/C(=O)Nc2c(C)nn(C)c2C)cc1COc1ccc(Br)cc1,105% (active)
9,COc1ccccc1N(C)S(=O)(=O)c1ccc(C(=O)NC2CCCCCC2)cc1,19.2%
10,C/C(=N\N)c1c(-c2ccccc2)c2cc(Br)ccc2[nH]c1=O,-1.78%
11,Cn1c(=O)c(=O)n(C)c2cc(S(=O)(=O)NCCN3CCN(c4ccccc4F)CC3)ccc21,10.2%
12,Cc1nc(SCC(=O)Nc2cc(C)on2)c2c(C)c(C)sc2n1,69.6%
13,CC1=C(C)CC2C(=O)N(c3cccc4ccccc34)C(=O)C2C1 (configuration not stated),19.9%
14,O=C(Nc1ccc(S(=O)(=O)Nc2nccs2)cc1)c1cc(-c2ccncc2)nc2ccccc12,7.48%
15,Cc1ccc(C(=O)NNC(=O)c2cccs2)cc1,-31.6%
16,COc1cccc(NC(=O)c2ccc(S(=O)(=O)N(C)C)cc2)c1,-15.2%
17,COC(=O)c1ccc(S(=O)(=O)NCc2ccccc2)n1C,15.6%
18,O=C(CCc1ccccc1)Nc1ncc([N+](=O)[O-])s1,-9.45%
19,Fc1ccc(/C=N/Nc2nc(-c3cccnc3)nc3ccccc23)cc1,1.02%
20,Cc1cc(NC(=O)CSc2nc3ccccc3n2CC(C)C)no1,-2.4%
21,COCCN(CCOC)S(=O)(=O)c1ccc(/C(O)=C(\C#N)c2nc3ccccc3[nH]2)cc1,1.37%
22,CNC(=O)C(NC(=O)c1ccccc1)=C(C)C,1.37%
23,O=C(Nc1nnc(-c2ccco2)o1)c1ccc(S(=O)(=O)N2CCOCC2)cc1,13.2%
24,COC(C[C@H](O)CC(=O)COCc1ccccc1)OC,17.8%
25,O=C(Nc1ccccc1)C1CC(=O)n2c(nc3ccccc32)N1 (configuration not stated),3.28%
26,CC(C)c1nc(N2CCOCC2)c(C#N)c2c1COC(C)(C)C2,60.3%

row,SMILES,inhibition
1,Cc1nn2c(NCCN(C)C)c3c(nc2c1-c1ccccc1)CCC3,-22%
2,COC(=O)c1ccc(Oc2nc(NC(C)C)nc(SC)n2)cc1,20.5%
3,CCOC(=O)c1ccc(S(=O)(=O)N(CCO)Cc2cc3cc(OC)c(OC)cc3[nH]c2=O)cc1,23.6%
4,CCCc1nc2ccccc2c(C(=O)OCc2nnc(-c3cc(OC)c(OC)c(OC)c3)o2)c1CC,58%
5,Cc1ccc(NC(=O)CSc2nnc(COc3ccccc3C)o2)cc1,39.4%
6,COc1ccc(-c2csc(NC3OC(=O)c4ccccc43)n2)cc1 (configuration not stated),-118%
7,Clc1cccc(CN2COc3c(cc(Cl)c4cccnc34)C2)c1,108% (active)
8,Cc1ccc(C(=O)N2CCN(C3CCCCC3)CC2)s1,12.7%
9,COc1ccccc1CNC(=O)c1ccc(SC)cc1OC,2.76%
10,Cc1ccc(-c2nc3ccccc3[nH]c2=O)cc1,-30.2%
11,CN(CC(=O)Nc1ccccc1[N+](=O)[O-])Cc1ccc(Br)cc1,5.7%
12,COc1ccc(-c2csc(Nc3ccccn3)n2)cc1,-4.38%
13,CCn1nc(C)c(/C=N/NC(=O)Cc2ccc(Cl)cc2)c1C,14.1%
14,COc1cc(C2C(C#N)=C(C)NC3=C2C(=O)CC(C)(C)C3)ccc1O (configuration not stated),49.1%
15,CC1=NN(C(=O)Cc2ccc(C)cc2)C(O)(c2cccnc2)C1 (configuration not stated),73.8% (active)
16,CCOC(=O)c1c(CC(C)C)csc1/N=C/C1=C(O)CCCC1=O,24.8%
17,CCOC(=O)C1=C(C)N=C2c3ccccc3C(=O)C2C1c1ccc(Br)cc1 (configuration not stated),93.1% (active)
18,Cc1noc(C)c1CSCC(=O)Nc1nc2ccc(Oc3ccccc3)cc2s1,80.2% (active)
19,CC1Cc2ccccc2N1S(=O)(=O)c1ccc(Cl)nc1 (configuration not stated),9.84%
20,C[n+]1ccccc1C1CCCC/C1=N\Nc1ccc([N+](=O)[O-])cc1[N+](=O)[O-] (configuration not stated),8.15%
21,Nc1ccccc1SC(C[N+](=O)[O-])c1ccccc1 (configuration not stated),46.3%
22,COc1ccc2cc1Oc1ccc(cc1)C[C@H]1c3cc(c(OC)cc3CCN1C)Oc1c(O)c(OC)cc3c1[C@H](C2)N(C)CC3,-41.5%
23,C/C(Cc1ccccc1)=N\NC(=O)CNC(=O)c1ccccc1Cl,-14.9%
24,Cc1nc(COc2cccc(Cl)c2)sc1C(=O)/C=C/N(C)C,-1.3%
25,CC(C)(CCl)C(=O)Nc1ccc(Sc2ccc(F)cc2)cc1,68%
26,CC(C)CCNC(=O)C1CCC(CNc2c(N3CCC(C)CC3)c(=O)c2=O)CC1 (configuration not stated),1.09%

row,SMILES,inhibition
1,O=C(Nc1nc2ccc([N+](=O)[O-])cc2s1)c1ccc(S(=O)(=O)N2CCCc3ccccc32)cc1,80.6% (active)
2,CC(=O)C1=C(C)NC2=C(C(=O)CC(C)(C)C2)C1C (configuration not stated),23.4%
3,CNc1nc(Nc2ccc(C)c(Cl)c2)nc(N)c1[N+](=O)[O-],81.6% (active)
4,CNc1ncnc2c1ncn2[C@@H]1O[C@H](CO)[C@H](O)C1O (some centres not stated),10.8%
5,COc1cc2c(cc1OC)C(/C=C/c1ccco1)=NCC2,1.07%
6,O=C(COC(=O)c1ccc[nH]c1=O)Nc1ccc2c(c1)OC(F)(F)O2,-4.76%
7,Cc1cc(=O)oc2cc(OCC(=O)Nc3nnc(C4CC4)s3)ccc12,1.52%
8,CCN1C(=O)/C(=C\N2CCN(c3ccccc3)CC2)SC1=S,23.4%
9,COc1ccc(-n2cnnc2SCC(=O)Nc2cccc([N+](=O)[O-])c2)cc1,5.96%
10,C=CCN(CC=C)S(=O)(=O)c1ccc(C(=O)Nc2sc3c(c2C(N)=O)CCCCC3)cc1,41%
11,FC(F)(F)c1ccnc(Oc2ccc(C3=NCCS3)cc2)c1,1.85%
12,Cn1c(=O)c2c(-c3cccc(Br)c3)c(C#N)c(N)nc2n(C)c1=O,3.49%
13,Cc1cc(NC(=O)CN2CCCC(C)C2)n(-c2nc3ccccc3s2)n1 (configuration not stated),52.1%
14,O=C(NC1CCCCC1)c1cc(C2CC2)on1,1.58%
15,CC(C)(C)C1C/C(=C/c2ccco2)C(=O)/C(=C/c2ccco2)C1 (configuration not stated),108% (active)
16,Cc1ccc(S(=O)(=O)N(C)CC(=O)OCC(=O)Nc2ccccc2)cc1,-0.65%
17,COc1ccc(CCNC2=CC(=O)CC(C)(C)C2)cc1,6.34%
18,COc1cc(C=O)c(Br)cc1OCC(=O)NCc1ccccc1,18%
19,C/C(=N\NC(=S)NC(C)C)c1ccc(C(C)(C)C)cc1,72.1% (active)
20,CCC/C(C)=N\Nc1nc2c(c(=O)n(C)c(=O)n2C)n1C,6.66%
21,CCOC(=O)CN(C(=O)COc1nc(-c2ccccc2)cc(C)c1C#N)c1ccc(F)cc1,5.71%
22,NC(N)=Nc1nc2ccc(Br)cc2c(=O)[nH]1,74.1% (active)
23,Cc1cccc(-n2c(C)cc(/C=N\NC(=O)c3cccs3)c2C)c1,13.8%
24,COc1ccc(/C=C2\N=C3CCCN3C2=O)cc1,-36.1%
